1 sequence from paper PMC7862700, “An all-to-all approach to the identification of sequence-specific readers for epigenetic DNA modifications on cytosine” can be followed below.

Common to all, as to assay: DAPPL (digital affinity profiling via proximity ligation, sequencing); 10 mM Tris-HCl pH 7.5, 50 mM NaCl, 1 mM DTT, 4% glycerol, room temperature, 30 min; GST-TFs on glutathione beads, 16-mer random dsDNA library, 0.1% formaldehyde crosslink after washing; high values mean tight binding
In one assay the target is T1, FEV (Homo sapiens, UniProt Q99581 1-238).
T1 sequence: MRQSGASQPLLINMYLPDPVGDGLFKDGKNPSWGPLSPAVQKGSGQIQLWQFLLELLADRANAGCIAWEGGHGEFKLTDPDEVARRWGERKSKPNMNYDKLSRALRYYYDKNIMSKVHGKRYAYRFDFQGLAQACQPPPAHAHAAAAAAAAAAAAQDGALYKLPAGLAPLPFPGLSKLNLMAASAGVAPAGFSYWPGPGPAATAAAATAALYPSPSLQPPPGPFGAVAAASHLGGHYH
The note with it: protein: recombinant; tags: N-terminal GST; dsDNA, one strand shown. Put shortly: (§1)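 Yeast served to express human transcription factors as GST fusions, which were then captured on glutathione beads and labelled with DNA barcodes. Pooled with a tag-only sample, they were incubated with 200 nmole of a 16-mer random double-stranded DNA library for 30 min at room temperature in Tris/NaCl/DTT/glycerol buffer, washed, crosslinked with 0.1% formaldehyde, ligated by proximity, amplified by PCR and sequenced. Dividing each hexamer's read frequency for a factor by its frequency for the tag-only sample gives the binding signal.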

The target of a further assay is ETV5 (Homo sapiens, UniProt P41161 1-510). Particulars: protein: recombinant; tags: N-terminal GST; dsDNA, one strand shown. In short, it runs like this:
as §1

A further assay concerns the target HSF1 (Homo sapiens, UniProt Q00613 1-529). The note with it: protein: recombinant; tags: N-terminal GST; chain copies: 3; dsDNA, one strand shown. In short, it runs like this: as §1
A further assay addresses T2, SPIC (Homo sapiens, UniProt Q8N5J4 1-248).
T2 sequence: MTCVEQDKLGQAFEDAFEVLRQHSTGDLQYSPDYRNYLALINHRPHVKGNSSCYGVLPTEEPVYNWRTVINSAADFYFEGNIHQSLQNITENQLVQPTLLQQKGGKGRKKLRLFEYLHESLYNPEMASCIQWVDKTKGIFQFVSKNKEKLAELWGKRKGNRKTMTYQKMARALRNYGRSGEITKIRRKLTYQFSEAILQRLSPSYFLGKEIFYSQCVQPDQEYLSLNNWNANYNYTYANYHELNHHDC
Particulars: protein: recombinant; tags: N-terminal GST; dsDNA, one strand shown. In short, it runs like this:
as §1

The target in another assay is ELF4 (Homo sapiens, UniProt Q99607 1-663). Particulars: protein: recombinant; tags: N-terminal GST; dsDNA, one strand shown. Put shortly:
as §1

The target of a further assay is T3, ELK4 (Homo sapiens, UniProt P28324-2 1-405).
T3 sequence: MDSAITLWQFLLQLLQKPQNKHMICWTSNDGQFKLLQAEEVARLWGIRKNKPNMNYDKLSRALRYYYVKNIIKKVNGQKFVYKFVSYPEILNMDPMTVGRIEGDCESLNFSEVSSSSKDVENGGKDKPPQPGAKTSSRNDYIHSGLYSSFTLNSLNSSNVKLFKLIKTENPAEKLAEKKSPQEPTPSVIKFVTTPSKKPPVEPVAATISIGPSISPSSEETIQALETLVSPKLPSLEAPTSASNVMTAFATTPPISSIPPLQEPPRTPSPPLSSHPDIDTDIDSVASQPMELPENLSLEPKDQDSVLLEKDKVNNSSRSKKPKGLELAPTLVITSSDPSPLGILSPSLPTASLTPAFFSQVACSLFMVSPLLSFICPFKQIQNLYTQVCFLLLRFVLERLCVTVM
The note with it: protein: recombinant; tags: N-terminal GST; dsDNA, one strand shown. Put shortly:
as §1

In another assay the target is T4, ETV2 (Homo sapiens, UniProt O00321 1-342).
T4 sequence: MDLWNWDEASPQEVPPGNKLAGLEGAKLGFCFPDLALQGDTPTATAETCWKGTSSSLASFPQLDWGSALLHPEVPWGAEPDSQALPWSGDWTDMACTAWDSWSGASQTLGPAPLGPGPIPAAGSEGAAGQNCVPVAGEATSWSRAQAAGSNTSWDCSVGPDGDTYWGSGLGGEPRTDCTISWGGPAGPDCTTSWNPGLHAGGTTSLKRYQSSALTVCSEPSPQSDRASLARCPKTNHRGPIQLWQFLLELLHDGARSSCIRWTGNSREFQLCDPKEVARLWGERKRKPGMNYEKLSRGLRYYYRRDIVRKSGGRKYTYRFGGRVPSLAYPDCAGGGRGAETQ
Particulars: protein: recombinant; tags: N-terminal GST; dsDNA, one strand shown. In short, it runs like this:
as §1

The target of another assay is T5, ELF3 (Homo sapiens, UniProt P78545 1-371).
T5 sequence: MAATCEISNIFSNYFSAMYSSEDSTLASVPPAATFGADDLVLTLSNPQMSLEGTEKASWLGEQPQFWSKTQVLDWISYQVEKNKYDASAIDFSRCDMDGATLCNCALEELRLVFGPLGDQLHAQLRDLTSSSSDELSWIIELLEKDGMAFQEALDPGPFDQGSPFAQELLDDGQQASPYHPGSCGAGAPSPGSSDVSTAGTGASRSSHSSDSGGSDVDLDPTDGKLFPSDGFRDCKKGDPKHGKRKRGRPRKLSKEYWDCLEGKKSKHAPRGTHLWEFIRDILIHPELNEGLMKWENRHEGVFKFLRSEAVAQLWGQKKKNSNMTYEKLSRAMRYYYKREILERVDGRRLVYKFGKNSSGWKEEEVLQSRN
Particulars: protein: recombinant; tags: N-terminal GST; dsDNA, one strand shown. In short, it runs like this:
as §1

The next assay addresses CRX (Homo sapiens, UniProt O43186 1-299). The note with it: protein: recombinant; tags: N-terminal GST; dsDNA, one strand shown. In short, it runs like this: as §1
The target of another assay is ETV1 (Homo sapiens, UniProt P50549 1-477). Particulars: protein: recombinant; tags: N-terminal GST; dsDNA, one strand shown. Put shortly: as §1
Sequence of ETV1 (P50549 whole entry): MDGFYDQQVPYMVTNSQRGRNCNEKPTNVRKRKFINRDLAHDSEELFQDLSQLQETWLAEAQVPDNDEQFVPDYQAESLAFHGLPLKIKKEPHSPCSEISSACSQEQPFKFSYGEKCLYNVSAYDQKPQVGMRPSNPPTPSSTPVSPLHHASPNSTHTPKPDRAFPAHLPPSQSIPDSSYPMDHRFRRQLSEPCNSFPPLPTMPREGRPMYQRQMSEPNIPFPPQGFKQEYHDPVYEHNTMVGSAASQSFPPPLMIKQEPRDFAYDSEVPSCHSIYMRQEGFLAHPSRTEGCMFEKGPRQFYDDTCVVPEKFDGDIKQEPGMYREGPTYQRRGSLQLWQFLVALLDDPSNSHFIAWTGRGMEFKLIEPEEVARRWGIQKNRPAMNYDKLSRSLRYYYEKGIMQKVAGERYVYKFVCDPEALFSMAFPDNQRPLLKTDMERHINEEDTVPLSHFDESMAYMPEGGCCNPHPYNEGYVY
In a further assay the target is T6, ERF (Homo sapiens, UniProt P50548 1-548).
T6 sequence: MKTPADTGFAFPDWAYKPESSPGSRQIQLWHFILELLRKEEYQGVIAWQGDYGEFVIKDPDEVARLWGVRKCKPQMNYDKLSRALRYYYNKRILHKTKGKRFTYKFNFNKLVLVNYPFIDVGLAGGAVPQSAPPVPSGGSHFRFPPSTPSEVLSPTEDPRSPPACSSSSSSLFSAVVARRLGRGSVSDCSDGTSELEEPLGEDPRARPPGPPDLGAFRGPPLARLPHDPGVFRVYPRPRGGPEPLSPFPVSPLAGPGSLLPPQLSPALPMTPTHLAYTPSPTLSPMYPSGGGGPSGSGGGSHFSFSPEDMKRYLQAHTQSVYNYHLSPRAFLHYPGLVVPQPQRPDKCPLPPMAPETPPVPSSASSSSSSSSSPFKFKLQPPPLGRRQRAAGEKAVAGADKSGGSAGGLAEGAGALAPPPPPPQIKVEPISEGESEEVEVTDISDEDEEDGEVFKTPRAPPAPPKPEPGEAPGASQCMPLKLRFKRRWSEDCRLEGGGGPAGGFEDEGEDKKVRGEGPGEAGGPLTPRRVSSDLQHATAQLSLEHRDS
Particulars: protein: recombinant; tags: N-terminal GST; dsDNA, one strand shown. Put shortly: as §1

The target in the next assay is T7, ETV3L (Homo sapiens, UniProt Q6ZN32 1-361).
T7 sequence: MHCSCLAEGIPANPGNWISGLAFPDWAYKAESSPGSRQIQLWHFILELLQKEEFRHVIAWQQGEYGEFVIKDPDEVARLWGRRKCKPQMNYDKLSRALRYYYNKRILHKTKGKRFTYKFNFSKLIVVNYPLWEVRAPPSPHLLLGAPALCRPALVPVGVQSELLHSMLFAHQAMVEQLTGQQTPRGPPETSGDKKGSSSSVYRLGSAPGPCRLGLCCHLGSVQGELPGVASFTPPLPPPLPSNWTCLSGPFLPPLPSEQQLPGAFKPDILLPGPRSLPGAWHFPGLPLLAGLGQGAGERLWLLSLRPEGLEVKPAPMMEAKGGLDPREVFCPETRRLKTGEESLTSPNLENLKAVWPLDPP
The note with it: protein: recombinant; tags: N-terminal GST; dsDNA, one strand shown. In short, it runs like this:
as §1

The target of the next assay is T8, ETS2 (Homo sapiens, UniProt P15036 1-469).
T8 sequence: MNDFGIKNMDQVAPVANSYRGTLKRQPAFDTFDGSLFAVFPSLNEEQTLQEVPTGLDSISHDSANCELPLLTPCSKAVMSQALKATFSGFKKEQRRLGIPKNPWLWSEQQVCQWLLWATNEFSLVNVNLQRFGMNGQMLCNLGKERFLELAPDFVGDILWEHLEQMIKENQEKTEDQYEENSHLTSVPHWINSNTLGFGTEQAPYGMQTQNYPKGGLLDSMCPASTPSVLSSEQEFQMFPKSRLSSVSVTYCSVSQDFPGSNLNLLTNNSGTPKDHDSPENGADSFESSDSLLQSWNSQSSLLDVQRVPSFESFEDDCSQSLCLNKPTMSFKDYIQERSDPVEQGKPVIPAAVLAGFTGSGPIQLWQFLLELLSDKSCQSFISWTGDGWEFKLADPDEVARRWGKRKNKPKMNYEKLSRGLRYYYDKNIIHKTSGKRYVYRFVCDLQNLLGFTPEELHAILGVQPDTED
The note with it: protein: recombinant; tags: N-terminal GST; dsDNA, one strand shown. In short, it runs like this: as §1

For the next assay, the target named is T9, SPDEF (Homo sapiens, UniProt O95238 1-335).
T9 sequence: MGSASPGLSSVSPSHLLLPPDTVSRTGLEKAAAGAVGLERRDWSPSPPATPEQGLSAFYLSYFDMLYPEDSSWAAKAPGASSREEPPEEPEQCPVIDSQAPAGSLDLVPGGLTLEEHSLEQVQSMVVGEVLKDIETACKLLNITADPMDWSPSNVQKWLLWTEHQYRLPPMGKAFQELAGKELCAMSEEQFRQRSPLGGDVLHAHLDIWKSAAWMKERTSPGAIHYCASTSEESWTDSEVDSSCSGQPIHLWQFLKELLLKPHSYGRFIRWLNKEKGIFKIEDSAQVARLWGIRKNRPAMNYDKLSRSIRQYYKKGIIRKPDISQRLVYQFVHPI
Particulars: protein: recombinant; tags: N-terminal GST; dsDNA, one strand shown. Put shortly:
as §1

Another assay has as its target T10, ETV7 (Homo sapiens, UniProt Q9Y603 1-341).
T10 sequence: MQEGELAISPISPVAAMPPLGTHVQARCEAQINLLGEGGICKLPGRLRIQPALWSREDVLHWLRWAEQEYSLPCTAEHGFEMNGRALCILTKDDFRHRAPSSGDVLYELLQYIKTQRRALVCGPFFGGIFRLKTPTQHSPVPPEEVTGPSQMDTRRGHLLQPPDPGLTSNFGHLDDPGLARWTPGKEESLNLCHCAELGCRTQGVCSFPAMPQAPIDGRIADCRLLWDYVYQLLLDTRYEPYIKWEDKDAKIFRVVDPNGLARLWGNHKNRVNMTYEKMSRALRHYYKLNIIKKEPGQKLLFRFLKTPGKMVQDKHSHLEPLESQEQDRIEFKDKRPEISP
Particulars: protein: recombinant; tags: N-terminal GST; dsDNA, one strand shown. In short, it runs like this:
as §1

Another assay concerns the target T11, ELF5 (Homo sapiens, UniProt Q9UKW6-2 1-255).
T11 sequence: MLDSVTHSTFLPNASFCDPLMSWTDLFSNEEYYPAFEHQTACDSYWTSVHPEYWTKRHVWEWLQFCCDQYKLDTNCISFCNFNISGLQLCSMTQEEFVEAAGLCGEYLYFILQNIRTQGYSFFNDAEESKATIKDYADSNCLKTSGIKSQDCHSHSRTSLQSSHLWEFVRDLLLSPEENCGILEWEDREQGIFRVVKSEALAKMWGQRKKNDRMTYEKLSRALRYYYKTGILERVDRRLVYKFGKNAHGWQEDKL
Particulars: protein: recombinant; tags: N-terminal GST; dsDNA, one strand shown. In short, it runs like this: as §1

The target of another assay is T12, ETV3 (Homo sapiens, UniProt P41162-2 1-143).
T12 sequence: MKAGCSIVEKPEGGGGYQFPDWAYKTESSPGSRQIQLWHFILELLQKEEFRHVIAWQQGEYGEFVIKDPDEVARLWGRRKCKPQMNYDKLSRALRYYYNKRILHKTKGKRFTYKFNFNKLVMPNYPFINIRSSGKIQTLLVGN
The note with it: protein: recombinant; tags: N-terminal GST; dsDNA, one strand shown. In short, it runs like this: as §1

A further assay concerns the target ETV6 (Homo sapiens, UniProt P41212 1-452). Particulars: protein: recombinant; tags: N-terminal GST; dsDNA, one strand shown. In short, it runs like this: as §1

Sequence of ETV6 (P41212 whole entry): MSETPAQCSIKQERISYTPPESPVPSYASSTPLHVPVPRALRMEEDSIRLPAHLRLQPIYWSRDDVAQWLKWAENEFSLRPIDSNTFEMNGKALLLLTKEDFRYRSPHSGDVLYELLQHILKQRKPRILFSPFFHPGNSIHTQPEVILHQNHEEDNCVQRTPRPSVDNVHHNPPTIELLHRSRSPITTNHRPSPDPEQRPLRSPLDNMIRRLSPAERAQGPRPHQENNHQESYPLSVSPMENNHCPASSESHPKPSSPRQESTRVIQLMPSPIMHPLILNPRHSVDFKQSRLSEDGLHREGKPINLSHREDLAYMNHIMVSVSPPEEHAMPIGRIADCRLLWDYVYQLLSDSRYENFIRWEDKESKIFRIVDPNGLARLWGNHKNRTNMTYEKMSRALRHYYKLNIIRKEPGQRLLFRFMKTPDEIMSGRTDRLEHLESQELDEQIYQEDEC
Sequence of CRX (O43186 whole entry): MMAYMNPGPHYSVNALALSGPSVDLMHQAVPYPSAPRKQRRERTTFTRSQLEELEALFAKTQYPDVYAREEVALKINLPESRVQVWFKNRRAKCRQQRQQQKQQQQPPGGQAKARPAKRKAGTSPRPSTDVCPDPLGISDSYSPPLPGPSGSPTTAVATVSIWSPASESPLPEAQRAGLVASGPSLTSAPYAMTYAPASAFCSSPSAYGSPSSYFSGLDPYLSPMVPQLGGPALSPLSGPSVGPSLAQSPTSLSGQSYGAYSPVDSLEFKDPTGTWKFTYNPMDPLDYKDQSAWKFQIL
Sequence of ETV5 (P41161 whole entry): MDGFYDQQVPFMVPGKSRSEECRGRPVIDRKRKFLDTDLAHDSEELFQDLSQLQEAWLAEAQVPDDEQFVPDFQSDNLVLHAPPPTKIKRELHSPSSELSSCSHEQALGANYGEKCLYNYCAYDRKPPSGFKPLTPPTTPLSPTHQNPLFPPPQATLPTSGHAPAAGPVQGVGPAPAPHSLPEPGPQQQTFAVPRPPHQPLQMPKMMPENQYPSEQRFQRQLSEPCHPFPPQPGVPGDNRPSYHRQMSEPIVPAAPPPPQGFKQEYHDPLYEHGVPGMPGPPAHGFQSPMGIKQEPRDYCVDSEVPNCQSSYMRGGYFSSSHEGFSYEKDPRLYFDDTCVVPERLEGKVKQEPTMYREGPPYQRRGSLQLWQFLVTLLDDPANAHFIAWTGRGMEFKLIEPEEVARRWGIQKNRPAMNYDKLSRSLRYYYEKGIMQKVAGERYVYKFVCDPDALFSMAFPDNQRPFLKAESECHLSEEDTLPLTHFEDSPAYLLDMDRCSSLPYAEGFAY
Sequence of ELF4 (Q99607 whole entry): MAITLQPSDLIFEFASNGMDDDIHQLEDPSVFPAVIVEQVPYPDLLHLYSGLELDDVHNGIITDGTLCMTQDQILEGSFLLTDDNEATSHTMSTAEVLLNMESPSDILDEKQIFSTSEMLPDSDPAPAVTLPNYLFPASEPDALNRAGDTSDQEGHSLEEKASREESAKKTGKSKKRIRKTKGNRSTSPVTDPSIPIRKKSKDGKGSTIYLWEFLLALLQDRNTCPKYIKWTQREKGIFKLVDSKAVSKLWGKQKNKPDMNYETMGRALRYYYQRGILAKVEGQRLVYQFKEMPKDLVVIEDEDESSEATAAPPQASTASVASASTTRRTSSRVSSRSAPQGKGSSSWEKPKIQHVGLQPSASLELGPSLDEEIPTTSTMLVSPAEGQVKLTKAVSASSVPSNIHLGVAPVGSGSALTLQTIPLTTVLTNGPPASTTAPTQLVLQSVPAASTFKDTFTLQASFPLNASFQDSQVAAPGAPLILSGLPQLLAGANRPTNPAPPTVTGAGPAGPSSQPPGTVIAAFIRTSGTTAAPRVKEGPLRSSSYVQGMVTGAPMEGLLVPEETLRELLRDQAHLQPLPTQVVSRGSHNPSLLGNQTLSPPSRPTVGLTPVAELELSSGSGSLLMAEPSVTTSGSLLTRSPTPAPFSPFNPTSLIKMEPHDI
Sequence of HSF1 (Q00613 whole entry): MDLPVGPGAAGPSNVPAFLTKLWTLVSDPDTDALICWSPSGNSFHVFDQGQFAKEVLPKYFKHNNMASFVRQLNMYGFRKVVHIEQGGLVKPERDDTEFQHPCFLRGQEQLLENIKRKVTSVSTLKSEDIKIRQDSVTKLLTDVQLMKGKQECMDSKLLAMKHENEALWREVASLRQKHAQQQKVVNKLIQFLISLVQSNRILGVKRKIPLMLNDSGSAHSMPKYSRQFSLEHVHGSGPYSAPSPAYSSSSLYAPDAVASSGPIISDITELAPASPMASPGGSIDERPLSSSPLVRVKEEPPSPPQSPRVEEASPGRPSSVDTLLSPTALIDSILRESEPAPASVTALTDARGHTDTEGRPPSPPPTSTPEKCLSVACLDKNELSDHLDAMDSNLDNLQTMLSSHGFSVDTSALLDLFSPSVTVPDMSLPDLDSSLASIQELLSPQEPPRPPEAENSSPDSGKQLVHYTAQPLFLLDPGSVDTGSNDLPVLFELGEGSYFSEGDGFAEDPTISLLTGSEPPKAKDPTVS

ATTGAT: the binding signal with FEV was 1.25 fold enrichment (6-mer frequency, TF over GST control); with ETV5, 1.2 fold enrichment (6-mer frequency, TF over GST control); with HSF1, 1.37 fold enrichment (6-mer frequency, TF over GST control); with SPIC, 1.42 fold enrichment (6-mer frequency, TF over GST control); in the assay with ELF4, 1.32 fold enrichment (6-mer frequency, TF over GST control); with ELK4, 1.38 fold enrichment (6-mer frequency, TF over GST control). In addition, the binding signal with ETV2 was 1.3 fold enrichment (6-mer frequency, TF over GST control); in the assay with ELF3 it was 1.22 fold enrichment (6-mer frequency, TF over GST control); with CRX, 1.46 fold enrichment (6-mer frequency, TF over GST control); in the assay with ETV1 it was 1.39 fold enrichment (6-mer frequency, TF over GST control); with ERF, 1.34 fold enrichment (6-mer frequency, TF over GST control); with ETV3L, 1.31 fold enrichment (6-mer frequency, TF over GST control). Besides, the binding signal in the assay with ETS2 is 1.29 fold enrichment (6-mer frequency, TF over GST control); with SPDEF, 1.32 fold enrichment (6-mer frequency, TF over GST control); in the assay with ETV7, 1.23 fold enrichment (6-mer frequency, TF over GST control); with ELF5 it was 1.27 fold enrichment (6-mer frequency, TF over GST control); in the assay with ETV3, 1.33 fold enrichment (6-mer frequency, TF over GST control); in the assay with ETV6 it was 1.24 fold enrichment (6-mer frequency, TF over GST control).
